Inconclusive results are not listed. Active and inactive are the calls of the source. Calls come from the whole dose curve; as a rule, active = well fitted inhibition curve with a large enough effect; inconclusive = small, poorly fitted or top-dose-only effect; inactive = flat fitted curve, though single readings scatter.
Key:
Test in all cases: qHTS profiling for inhibitors of Plasmodium falciparum proliferation (AID 504749); note: nearly all actives have a fitted effect of over 60% in size
Details in all cases: P. falciparum in erythrocytes, SYBR Green DNA, 72 h; series mostly up to 28.7 µM
[1] = system: CP291
Outline: (§1)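 Readout was DNA-dye fluorescence from lysed cultures, ex 485/em 535 nm. Parasitized red cells had grown 72 h with compound; data scaled between 0.29 uM artemisinin and DMSO wells and corrected using vehicle-only plates.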

[2] = system: CP297
Outline: as §1

[3] = system: CP305
Outline: as §1

[4] = system: CP315
Outline: as §1

[5] = system: CP325
Outline: as §1

[6] = system: CP329
Outline: as §1

[7] = system: CP335
Outline: as §1

[8] = system: DFO2036
Outline: as §1

[9] = system: DIV14
Outline: as §1

[10] = system: DIV17
Outline: as §1

[11] = system: DIV30
Outline: as §1

[12] = system: Dd2
Outline: as §1

[13] = system: ECU
Outline: as §1

[14] = system: FAB9
Outline: as §1

[15] = system: GB4
Outline: as §1

[16] = system: HB3
Outline: as §1

[17] = system: ICS
Outline: as §1

[18] = system: JCK
Outline: as §1

[19] = system: N140
Outline: as §1

[20] = system: P93_24
Outline: as §1

Measured: Potency

CC(C)CCC[C@@H](C)[C@H]1CC[C@H]2[C@@H]3CC=C4C[C@@H](O)CC[C@]4(C)[C@H]3CC[C@]12C
inactive: all assays above

CNC(=O)OCc1cccc(COC(=O)NC)n1
inactive: all assays above

CN(CCO)CC(O)Cn1cnc2c1c(=O)n(C)c(=O)n2C (stereo not given) (tested in a mixture with another compound)
inactive: all assays above

c1ccc2c(c1)OCC(CN1CCCCC1)O2 (stereo not given)
inactive: all assays above

COc1ccc(C(=O)c2ccc(C)cc2)c(O)c1
inactive: all assays above

CN1c2c(nc(N)[nH]c2=O)NCC1CNc1ccc(C(=O)NC(CCC(=O)O)C(=O)O)cc1 (stereo not given)
inactive: all assays above

C[C@H](N)C(=O)N[C@@H](C)P(=O)(O)O
inactive: all assays above

CC(=O)[C@H]1CC[C@H]2[C@@H]3C=CC4=CC(=O)CC[C@@]4(C)[C@H]3CC[C@]12C
inactive: all assays above

CCN(CC)CCOc1ccc2nc(N(C)C)sc2c1
inactive: all assays above

O=C(NNCS(=O)(=O)O)c1ccncc1
inactive: all assays above

COC1=C(OC)C(=O)C(C/C=C(\C)CC/C=C(\C)CC/C=C(\C)CC/C=C(\C)CC/C=C(\C)CC/C=C(\C)CC/C=C(\C)CC/C=C(\C)CC/C=C(\C)CCC=C(C)C)=C(C)C1=O
inactive: all assays above

Cc1cccc(C)c1NC(=O)NC1=CCCN1C
inactive: all assays above

O=C(O)C1=C(CSc2nnnn2CS(=O)(=O)O)CS[C@@H]2[C@H](NC(=O)[C@H](O)c3ccccc3)C(=O)N12
inactive: all assays above

CC12CCC(C1)C(C)(C)C2=O (stereo not given)
inactive: all assays above

CC(=O)NCCCS(=O)(=O)O
inactive: all assays above

CO[C@H]1C[C@@H]2CC[C@@H](C)[C@@](O)(O2)C(=O)C(=O)N2CCCC[C@H]2C(=O)O[C@H]([C@H](C)C[C@@H]2CC[C@@H](OC(=O)C(C)(CO)CO)[C@H](OC)C2)CC(=O)[C@H](C)/C=C(\C)[C@@H](O)[C@@H](OC)C(=O)[C@H](C)C[C@H](C)/C=C/C=C/C=C/1C
inactive: all assays above

Cc1ncc(C[n+]2csc(CCOP(=O)(O)OP(=O)(O)O)c2C)c(N)n1
inactive: all assays above

COc1cc2c(cc1OC)[C@@H](Cc1cc(OC)c(OC)c(OC)c1)[N+](C)(CCCOC(=O)CC/C=C/CCC(=O)OCCC[N+]1(C)CCc3cc(OC)c(OC)cc3[C@H]1Cc1cc(OC)c(OC)c(OC)c1)CC2 (stereo not given in full)
inactive: all assays above

O=S(=O)(O)CC(S)CS (stereo not given)
inactive: all assays above

O=C(O)/C=C/c1ccccc1
inactive: all assays above

Cc1nc(NS(=O)(=O)c2ccc(N)cc2)nc(C)c1Br
inactive: all assays above

O=C1c2ccccc2C(=O)c2c1ccc(O)c2O
inactive: all assays above

CCCCC(CC)COS(=O)(=O)O (stereo not given)
inactive: all assays above

O=C1NCCN1c1ncc([N+](=O)[O-])s1
inactive: all assays above

FC(F)(F)COCC(F)(F)F
inactive: all assays above

CCCCCCCCCCCC(=O)N(CCO)CCO
inactive: all assays above
